A short description of experiment [1]: AP1 Signaling Pathway (AID 357).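 Note: ME-180 reporter cells stimulated with EGF at its EC50 level; % is set by controls: 0 for no effect and ±100 for the full control effect.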 Particulars: ME-180 AP-1-bla reporter, EGF-induced, beta-lactamase ratio, 5 h. Put shortly:
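Beta-lactamase reporter under AP-1 response element, ME-180 background. Stimulus: EC50 EGF. Compound exposure 5 h, 37 °C. Detection: CCF4, 2.5 h RT, 460/530 nm. Values: AC50 from titration.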

A short description of experiment [2]: NFAT Signaling Pathway (AID 444).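 Note: carbachol stimulus at about its EC50 of 1 µM final; % is set by controls: 0 for no effect and ±100 for the full control effect.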 Particulars: Jurkat NFAT-bla M1, carbachol, beta-lactamase ratio, 5 h. Summed up: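 Read-out: CCF4 FRET ratio (460 nm/530 nm) after 1 h RT dye loading, used for %activity and AC50 from titration series. Cells: Jurkat NFAT-β-lactamase/M1 line, treated with compound plus 1 uM carbachol for 5 h, 37 °C.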
Experiment [3] is described as follows: Stat Signaling Pathway (AID 446).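 Note: ME-180 cervical cancer cells given 40 pM IL-6 alongside compound; SIE-controlled beta-lactamase reporter measured as 460/530 nm FRET emission ratio; % is set by controls: 0 for no effect and ±100 for the full control effect.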 Conditions: ME-180 (cervical carcinoma) SIE beta-lactamase reporter, IL-6 stimulated, 5 h. Summed up:
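Compound effects on IL-6-induced STAT reporter activity were measured in ME-180 cells. After overnight culture, cells were co-treated with 40 pM IL-6 for 5 hrs before beta-lactamase substrate loading at room temperature.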

Experiment [4] is described as follows: Cell Viability - BJ (AID 421; calls by dose curve;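 note: potency is the fitted concentration of half-maximal effect; cells exposed to compound for 40 hours at 37 °C before readout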). Conditions: BJ fibroblast viability, qHTS. Summed up:
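Luminescent ATP signal (CellTiter-Glo, 20 min at room temperature) served as the read-out of viable BJ cells after 40 hours of compound treatment. Responses were scaled between DMSO and 100 uM tamoxifen, and AC50 values were obtained by Hill modeling.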
On the technique in general: Quantitative high-throughput screening tests each substance at several concentrations.

A short description of experiment [5]: Cell Viability - Jurkat (AID 426;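 active = dose-dependent loss of cell ATP signal giving a full or clear fitted curve, ranked by lower potency value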;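 note: potency is the fitted concentration of half-maximal effect; cells exposed to compound for 40 hours at 37 °C before ATP read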). Conditions: qHTS. Summed up: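 Cytotoxicity was scored as loss of cellular ATP, measured by luciferase-based luminescence, in Jurkat clone E6-1 cells after 40 h compound treatment; tamoxifen and doxorubicin served as positive controls.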
Experiment [6] in a line: Cell Viability - Hek293 (AID 427;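 active = compounds whose dose-response curve shows a full or clear partial loss of cell viability, called from curve shape rather than a numeric limit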;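 note: potency is the fitted concentration of half-maximal effect; cells exposed to compound for 40 hours at 37 °C before reading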). Conditions: qHTS. Put shortly: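 Luminescent ATP read-out (CellTiter-Glo, 20 min RT) after 40 hr compound exposure at 37 °C in complete medium. Signal normalized to DMSO (basal) and 100 uM tamoxifen (100% inhibition); concentration-response fitted with the standard Hill equation to give AC50.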
Experiment [7] in a line: Cell Viability - HepG2 (AID 433; calls by dose curve; note: potency is the fitted concentration of half-maximal effect). Conditions: qHTS. Put shortly: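 HepG2 hepatocellular carcinoma cells (1500/well) were treated with compounds for 40 h at 37 °C in complete medium; intracellular ATP was read by CellTiter-Glo luminescence. Data were normalized to DMSO and 100 uM tamoxifen, and AC50 came from Hill fits.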
The nature of experiment [8]: Cell Viability - MRC5 (AID 434; calls by dose curve;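 note: potency is the fitted concentration of half-maximal effect; potency reflects cytotoxicity seen as loss of intracellular ATP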). Conditions: MRC5 lung fibroblast viability, qHTS. Summed up: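 AC50 values come from Hill-equation fits of intracellular ATP loss, measured by CellTiter-Glo luminescence. Normal lung fibroblasts (MRC5) had 40 hr compound treatment at 37 C, normalized between DMSO and 100 uM tamoxifen.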
Experiment [9] can be described thus: Cell Viability - SK-N-SH (AID 435; calls by dose curve;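 note: potency is the fitted concentration of half-maximal effect; compound exposure lasted 40 h at 37 °C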). Particulars: SK-N-SH neuroblastoma cell viability qHTS. Summed up: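 SK-N-SH human neuroblastoma cells (1500/well) were exposed to compounds in complete medium for 40 h at 37 °C, and intracellular ATP was then measured by CellTiter-Glo luminescence. AC50 was taken from Hill fits, normalized to DMSO and 100 uM tamoxifen.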
The target of experiment [10] is Cytochrome P450 1A2 (Homo sapiens) (UniProt P05177). Put plainly: p450-cyp1a2 (AID 410; calls by dose curve;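 note: -100% = full effect of reference inhibitor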). Particulars: recombinant CYP1A2, luciferin-ME demethylation, luminescence; series mostly up to 57 µM. Summed up:
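Read-out is luminescence from luciferin produced by CYP1A2 demethylation of Luciferin-ME (100uM, at Km). Detection reagent stopped the 60 min NADPH-dependent reaction; signals were normalized to 57 uM furafylline.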

Molecules are shown by their SMILES. Records with an inconclusive call do not appear. Unmarked numbers belong to inactive results. Calls of active or inactive are those of the source. Unless noted, calls come from the whole dose curve; as a rule, active = well fitted curve in either direction with a large enough effect (not every such curve was filed as active); inconclusive = small, poorly fitted or top-dose-only effect, or another doubt; inactive = flat fitted curve, though single readings scatter.

Consider 5 compounds from PubChem BioAssay (NCATS).

Sequence of Cytochrome P450 1A2 (Homo sapiens) (P05177 whole entry, looked up): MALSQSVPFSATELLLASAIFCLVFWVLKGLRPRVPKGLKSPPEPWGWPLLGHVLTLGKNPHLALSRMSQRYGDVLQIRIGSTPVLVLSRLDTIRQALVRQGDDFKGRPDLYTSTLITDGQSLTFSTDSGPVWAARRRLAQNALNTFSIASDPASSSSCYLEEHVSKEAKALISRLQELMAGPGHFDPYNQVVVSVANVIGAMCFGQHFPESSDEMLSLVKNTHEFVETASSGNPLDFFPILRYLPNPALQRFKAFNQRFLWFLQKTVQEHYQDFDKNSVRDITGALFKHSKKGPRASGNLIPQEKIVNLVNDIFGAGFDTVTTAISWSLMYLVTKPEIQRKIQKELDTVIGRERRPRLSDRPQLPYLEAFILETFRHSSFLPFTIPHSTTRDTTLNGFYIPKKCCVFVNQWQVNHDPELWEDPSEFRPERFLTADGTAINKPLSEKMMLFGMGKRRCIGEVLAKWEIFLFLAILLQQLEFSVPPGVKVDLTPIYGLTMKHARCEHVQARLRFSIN

Take `CN1[C@H]2CC(OC(=O)[C@@H](CO)c3ccccc3)C[C@H]1[C@H]1O[C@H]12` (some centres undefined): the activity change, negative = inhibition in [1] (at 17.2 µM (top of the series)) was 19.5%; in experiment [2] (at 17.2 µM (top of the series)), -45.8% (active). In addition, the activity, negative = inhibition in [3] (at 17.2 µM (top of the series)) is -3.14%.

`Cc1cc(O)c2c(c1)C(=O)c1cccc(O)c1C2=O`: the Potency in [4], in [5], in experiment [6], in [7], in [8] and in experiment [9] was > 92 µM in each case.

Turning to `CC(Oc1ccc(O)cc1)(P(=O)(O)O)P(=O)(O)O`, in experiment [10], the Potency result is “inactive”.

As to `c1coc(CNc2ncnc3nc[nH]c23)c1`, the activity change, negative = inhibition in experiment [1] (at 17.2 µM (top of the series)) is 2.59%; in experiment [2] (at 17.2 µM (top of the series)) it was 1.53%. Moreover, the activity, negative = inhibition in experiment [3] (at 17.2 µM (top of the series)) was -16.6%.

As to `COc1ccc([C@@H]2CNC(=O)C2)cc1OC1CCCC1`, the activity change, negative = inhibition in [1] (at 17.2 µM (top of the series)) is -7.88%; in experiment [1] (at 38 µM (top of the series)) it was -7.79%; in experiment [2] (at 17.2 µM (top of the series)), 2.36%; in [2] (at 38 µM (top of the series)), 11.5%. The activity, negative = inhibition in [3] (at 17.2 µM (top of the series)) was -9.88%; in experiment [3] (at 38 µM (top of the series)), -0.129%.
